Results filed as inconclusive are left out. The source made the active and inactive calls. Cut-off read from the data, not from the text of the source, unless noted: active = percent of DMSO control GFP below about 86%; inactive = the rest, inconclusive results apart.
How the values were obtained:
[1] = yeast TOR pathway RPL19A-GFP modulators, primary screen, cell-based, S. cerevisiae, multiplex flow cytometry (AID 1862);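 note: lower values mimic rapamycin by blocking the RPL19A rise seen in DMSO cells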; conditions: S. cerevisiae RPL19A-GFP strain, flow cytometry fluorescence, 3 h; at 10 µM; stronger effect = lower value
[2] = modulators of MEP2-GFP levels in yeast, primary screen, S. cerevisiae, multiplex flow cytometry (AID 1867;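 active = GFP response, as percent of the DMSO control, above the screen-wide mean plus 3 SD, about 139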;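 note: median GFP channel fluorescence of barcode-gated MEP2-GFP cells measured by flow cytometry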); conditions: S. cerevisiae MEP2-GFP strain, 3 h, at 10 µM, stronger effect = higher value, 100% means same as DMSO wells
[3] = modulators of CIT2-GFP expression in yeast, primary screen, S. cerevisiae, GFP fusion, multiplex flow cytometry (AID 1870;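 active = percent response above a set limit, the screen-wide mean plus 3 SD, cut at about 130% in these data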;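 note: barcoded CIT2-GFP strain pooled with four other GFP strains with rapamycin as positive control; median GFP fluorescence per well over plate mean of DMSO wells so 100% = DMSO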); conditions: 3 h, at 10 µM, stronger effect = higher value
[4] = modulators of LAP4-GFP expression in yeast, primary screen, S. cerevisiae, multiplex flow cytometry (AID 1873;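 active = GFP signal, as percent of the solvent control, above the screen mean plus 3 SD, about 149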); conditions: 3 h, at 10 µM, stronger effect = higher value
[5] = modulators of AGP1-GFP expression in yeast TOR pathway, primary screen, cell-based, multiplex flow cytometry, S. cerevisiae (AID 1887;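 active = GFP signal above the screen-wide mean plus 3 SD, that is over about 124.5% of the solvent control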;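 note: AGP1-GFP fusion strain of S. cerevisiae within a five-strain barcoded multiplex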); conditions: 3 h, at 10 µM, stronger effect = higher value
[6] = RPL19A-GFP modulators, yeast TOR pathway, confirmation, cell-based, S. cerevisiae, flow cytometry, cherry picks, mother/daughter gates (AID 2270;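 active = GFP response below 50% of the DMSO control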); conditions: S. cerevisiae RPL19A-GFP strain, 3 h, at 10 µM, stronger effect = lower value, 100 = same GFP as DMSO wells
[7] = LAP4-GFP expression modulators in yeast, confirmation, cell-based, cherry picks, flow cytometry, mother/daughter gates (AID 2271;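 active = GFP response above 150% of the DMSO control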;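 note: ratio of sample to DMSO plate mean so 100% equals DMSO level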); conditions: S. cerevisiae LAP4-GFP strain, 3 h, at 10 µM, stronger effect = higher value, 100 means same as DMSO control
[8] = modulators of MEP2-GFP levels in yeast, confirmation, S. cerevisiae, flow cytometry GFP, cherry picks (AID 2272;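 active = GFP response above 150% of the DMSO control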;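 note: ratio of well signal to plate DMSO mean so 100% equals DMSO level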); conditions: S. cerevisiae MEP2-GFP strain, 3 h, at 10 µM, stronger effect = higher value
[9] = modulators of CIT2-GFP expression in yeast, confirmation, S. cerevisiae, GFP fusion, cherry picks, mother/daughter gates (AID 2274;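 active = GFP response above 150% of the DMSO level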); conditions: S. cerevisiae CIT2-GFP strain, flow cytometry, 3 h, at 10 µM, stronger effect = higher value
[10] = inhibitors of CD8+ T cell-vesicle binding, pilot screen, LFA-1/ICAM-1 modulator project, MLPCN validation set, flow cytometry (AID 2523;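 active = response below a set limit, under 55% cells CD8-positive and vesicle-bound, and CD8 cells' 90th-percentile brightness under 279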;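 for vesicle binding response: mean PE anti-B7-1 fluorescence of CD8+ cells relative to row control; 100% = QL9-loaded vesicles with DMSO vehicle in the same plate row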); conditions: 2C mouse CD8+ T cells, at 7 µM, stronger effect = lower value; double positive events: measured here: CD8+/vesicle+ event percentage
[11] = measured here: daughter cell gate
[12] = measured here: mother cell gate
[13] = measured here: daughter cell gate response
[14] = measured here: mother cell gate response

Compound	percent of DMSO control GFP [1]	GFP response vs DMSO [2]	percent response of DMSO control [3]	GFP response vs DMSO [4]	GFP response, % of DMSO [5]	GFP response vs DMSO [6]	GFP response vs DMSO [6, 11] [%]	GFP response vs DMSO [6, 12] [%]	GFP response relative to DMSO [7]	GFP response relative to DMSO [7, 13] [%]	GFP response relative to DMSO [7, 14] [%]	GFP response vs DMSO [8]	GFP response, % of DMSO [9]	GFP response, % of DMSO [9, 11] [%]	GFP response, % of DMSO [9, 12] [%]	double positive events [10] [%]	vesicle binding response [10]
C1COC(NC(C2CC2)C2CC2)=N1	89.3% (inactive)	148% (active)	110% (inactive)	85.3% (inactive)	94.5% (inactive)	96% (inactive)	97.1	97.6	95.4% (inactive)	96	95.1	96.2% (inactive)	98.3% (inactive)	101	97.3	64.4	227% (inactive)
C[C@]12C[C@H](O)[C@H]3[C@@H](CCC4=CC(=O)CC[C@@]43C)[C@@H]1CC[C@@H]2C(=O)CO	96.3% (inactive)	110% (inactive)	112% (inactive)	78.1% (inactive)	101% (inactive)	98.2% (inactive)	98.9	98.7	94.1% (inactive)	94.4	94	98.3% (inactive)	105% (inactive)	105	106	70.2	222% (inactive)
C[C@]12CC[C@H]3[C@@H](CCC4=CC(=O)CC[C@@]43C)[C@@H]1CC[C@@H]2C(=O)CO	93.7% (inactive)	119% (inactive)	102% (inactive)	84.7% (inactive)	84.3% (inactive)	97.8% (inactive)	95.3	98.4	107% (inactive)	106	106	93.5% (inactive)	91.3% (inactive)	89.9	91.2	56.7	201% (inactive)
CCCCCCCC(=O)OCC(=O)[C@@]1(O)CC[C@H]2[C@@H]3CCC4=CC(=O)CC[C@]4(C)[C@H]3[C@@H](O)C[C@@]21C	102% (inactive)	107% (inactive)	98.9% (inactive)	96.6% (inactive)	98.3% (inactive)	96.5% (inactive)	95.9	96.9	94.1% (inactive)	92.9	96.4	103% (inactive)	93.1% (inactive)	94	92.6	58.8	182% (inactive)
CN(C)CCN(Cc1ccccc1)c1ccccn1	94.8% (inactive)	140% (active)	97.9% (inactive)	85.3% (inactive)	93.3% (inactive)	96.8% (inactive)	98.1	97.9	101% (inactive)	99.2	99.3	100% (inactive)	98.3% (inactive)	99.1	98.5	62.3	269% (inactive)
